Inconclusive results are not listed. Entries that show only a call come without a potency. Active and inactive are the calls of the source. Unless noted, calls come from the whole dose curve; as a rule, active = well fitted curve in the direction sought with a large enough effect in the repeat runs; inconclusive = weak or mixed curves; inactive = no such curve, though single readings can be large; an effect the other way counts as inactive or inconclusive.
How the values were obtained:
[1] = qHTS assay to identify small molecule antagonists of the retinoid acid receptor (RAR) signaling pathway - cell viability counter screen (AID 1159551); note: nearly all actives have a fitted effect of over 35% in size
How it was run: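 Luminescent ATP quantitation (CellTiter-Glo) gave cell viability in C3RL4 cells exposed to test chemicals for 6 h at 37 C alongside 1 uM final retinol.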

[2] = qHTS assay to identify small molecule antagonists of the retinoic acid receptor (RAR) signaling pathway (AID 1159552; note: nearly all actives have a fitted effect of over 50% in size; note: potency is the fitted concentration of half-maximal effect)
How it was run: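 Cells of the C3RL4 line were seeded, incubated overnight, then dosed with compounds in DMSO followed immediately by retinol (1 uM final). Six hours later luciferase detection reagent went in; signal was measured after 30 min at RT.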

[3] = qHTS assay to identify small molecule antagonists of the estrogen related receptor (ERR) signaling pathway from Tox21 library - cell viability counter screen (AID 1224834); note: nearly all actives have a fitted effect of over 30% in size; note: potency is the fitted concentration of half-maximal effect
How it was run: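 Fluorescence from CellTiter-Fluor gives the viability read-out, taken 30 min after reagent addition. Before that, ERR cells seeded 6 h earlier were incubated with compounds for 17.5 h at 37 C.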

[4] = target: Luciferin 4-monooxygenase (Photinus pyralis) (UniProt P08659); assay: qHTS assay to identify small molecule inhibitors of firefly luciferase (AID 1224835); note: nearly all actives have a fitted effect of over 25% in size; note: potency is the fitted concentration of half-maximal effect
How it was run: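 Quantitative HTS format; KM concentrations of both substrates. Purified P. pyralis FLuc activity quantified from luminescence images.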

[5] = qHTS assay to identify small molecule antagonists of the constitutive androstane receptor (CAR) signaling pathway - cell viability counter screen (AID 1224837); note: nearly all actives have a fitted effect of over 45% in size; note: potency is the fitted concentration of half-maximal effect
How it was run: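 HepG2-CYP2B6-hCAR cells, 2500/well, 4 hr pre-incubation; compound titration, 15 conc.; CITCO 50 nM final; 23 hr, 37 C/5% CO2; CellTiter-Fluor, fluorescence intensity.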

[6] = target: Nuclear receptor subfamily 1 group I member 3 (Homo sapiens) (UniProt Q14994); assay: qHTS assay to identify small molecule antagonists of the constitutive androstane receptor (CAR) signaling pathway (AID 1224838);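 note: HepG2 cells stably expressing hCAR with CYP2B6 luciferase reporter stimulated by CITCO; nearly all actives have a fitted effect of over 40% in size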; note: potency is the fitted concentration of half-maximal effect
How it was run: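 HepG2-CYP2B6-hCAR cells; 4 h pre-incubation; cpd (15 conc) + CITCO 50 nM final; 24 h, 37 C/5% CO2; ONE-Glo, luminescence.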

[7] = target: Nuclear receptor subfamily 1 group I member 3 (Homo sapiens) (UniProt Q14994); assay: qHTS assay to identify small molecule agonists of the constitutive androstane receptor (CAR) signaling pathway (AID 1224839);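 note: HepG2 cells stably carrying human CAR and a CYP2B6 luciferase reporter; series mostly up to about 92 µM; nearly all actives have a fitted effect of over 15% in size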
How it was run: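 HepG2-CYP2B6-hCAR cells, 2500/well, 4 h pre-incubation; compounds 15 conc.; PK11195 0.75 uM final; 24 h, 37 C/5% CO2; ONE-Glo luciferase read.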

[8] = qHTS assay to identify small molecule antagonists of the estrogen related receptor signaling pathway with the pleiotropic PPARgamma coactivator (PGC) from Tox21 10K library - cell viability counter screen (AID 1224840; active = well fitted cell-killing curve with a large enough effect in the repeat runs, not every such curve was filed as active; note: nearly all actives have a fitted effect of over 40% in size)
How it was run: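 PGC/ERR cells, 2,000/well; 6 h pre-incubation 37 C/5% CO2; cpd in DMSO via pin tool; 17.5 h 37 C; CellTiter-Fluor, 30 min; fluorescence.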

[9] = qHTS assay to identify small molecule antagonists of the estrogen related receptor signaling pathway with the pleiotropic PPARgamma coactivator (PGC) from Tox21 10K library (AID 1224841; call rule not given here; note: actives are mostly falling curves and most rising ones were filed inactive; nearly all actives have a fitted effect of over 50% in size; note: potency is the fitted concentration of half-maximal effect)
How it was run: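 PGC/ERR cell line, 2,000 cells/well; 6 h pre-incubation 37 C/5% CO2; compounds (DMSO) pinned in; 18 h, 37 C; One-Glo, 30 min RT; luminescence.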

[10] = qHTS assay to identify small molecule agonists of the estrogen related receptor signaling pathway with the pleiotropic PPARgamma coactivator (PGC) from Tox21 10K library (AID 1224842); note: nearly all actives have a fitted effect of over 15% in size
How it was run: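 PGC/ERR reporter cells (NTP line) were seeded 2,000 per well, rested 6 h at 37 C/5% CO2, then pin-dosed with compounds in DMSO for 18 h at 37 C; luciferase read by One-Glo luminescence after 30 min at room temperature.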

[11] = target: Thyrotropin receptor (Homo sapiens) (UniProt P16473); assay: qHTS assay to identify small molecule agonists of the thyroid stimulating hormone receptor (TSHR) signaling pathway (AID 1224843; calls by dose curve; note: nearly all actives have a fitted effect of over 45% in size)
How it was run: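 Cell line HEK293 with TSHR; density 800/well. Exposure 30 min RT. Readout HTRF cAMP (cAMP-d2/anti-cAMP-cryptate), 1 h RT before reading.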

[12] = qHTS assay to identify small molecule agonists of the hypoxia (HIF-1) signaling pathway - cell viability counter screen (AID 1224844; calls by dose curve; note: nearly all actives have a fitted effect of over 50% in size; note: potency is the fitted concentration of half-maximal effect)
How it was run: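 ME-180 HRE-bla cells, 2,000/well, 0.5% dialyzed FBS; 5 hr settle, 17 hr compound at 37C/5% CO2; CCF4-AM reporter read first, then CellTiter-Glo luminescence after 30 min RT.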

[13] = qHTS assay to identify small molecule agonists of the retinoic acid receptor (RAR) signaling pathway (AID 1159553); note: potency is the fitted concentration of half-maximal effect
How it was run: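 Luminescence from a RARE-driven luciferase reporter in C3RL4 cells served as the read-out, measured after 30 min with detection reagent at room temperature. Compounds in DMSO were applied for 6 hr at 37 C following overnight seeding.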

[14] = qHTS assay to identify small molecule agonists of the constitutive androstane receptor (CAR) signaling pathway - cell viability counter screen (AID 1224836); note: nearly all actives have a fitted effect of over 45% in size; note: potency is the fitted concentration of half-maximal effect
How it was run: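 HepG2-CYP2B6-hCAR, 2500 cells/well, 4 h pre-incubation; cpd 15 conc + PK11195 0.75 uM final; 23 h, 37 C/5% CO2; CellTiter-Fluor, fluorescence.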

Sequence of Luciferin 4-monooxygenase (Photinus pyralis) (P08659 whole entry, looked up): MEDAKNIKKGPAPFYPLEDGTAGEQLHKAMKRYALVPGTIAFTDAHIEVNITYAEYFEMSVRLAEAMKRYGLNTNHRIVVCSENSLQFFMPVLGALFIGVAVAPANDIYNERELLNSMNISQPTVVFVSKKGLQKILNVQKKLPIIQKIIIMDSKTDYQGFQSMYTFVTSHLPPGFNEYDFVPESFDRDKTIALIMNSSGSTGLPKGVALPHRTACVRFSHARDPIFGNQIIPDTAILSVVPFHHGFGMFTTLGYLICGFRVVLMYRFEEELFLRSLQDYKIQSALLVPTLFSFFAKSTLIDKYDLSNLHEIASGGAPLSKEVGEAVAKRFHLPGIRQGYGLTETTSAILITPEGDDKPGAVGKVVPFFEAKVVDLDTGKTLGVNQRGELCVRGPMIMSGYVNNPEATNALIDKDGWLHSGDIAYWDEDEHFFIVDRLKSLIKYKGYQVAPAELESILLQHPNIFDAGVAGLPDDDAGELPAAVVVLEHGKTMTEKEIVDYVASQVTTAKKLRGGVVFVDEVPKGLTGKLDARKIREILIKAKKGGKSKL
Sequence of Nuclear receptor subfamily 1 group I member 3 (Homo sapiens) (Q14994 whole entry, looked up): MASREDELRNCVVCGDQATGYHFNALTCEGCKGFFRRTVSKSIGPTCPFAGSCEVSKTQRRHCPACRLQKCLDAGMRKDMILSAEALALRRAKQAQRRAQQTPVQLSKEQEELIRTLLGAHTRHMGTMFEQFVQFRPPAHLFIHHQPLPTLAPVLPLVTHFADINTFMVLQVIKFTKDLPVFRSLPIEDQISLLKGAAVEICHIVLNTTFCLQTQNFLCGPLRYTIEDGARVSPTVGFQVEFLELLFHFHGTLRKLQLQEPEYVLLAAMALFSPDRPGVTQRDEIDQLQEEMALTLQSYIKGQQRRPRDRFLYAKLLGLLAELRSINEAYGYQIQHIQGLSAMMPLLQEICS
Sequence of Thyrotropin receptor (Homo sapiens) (P16473 whole entry, looked up): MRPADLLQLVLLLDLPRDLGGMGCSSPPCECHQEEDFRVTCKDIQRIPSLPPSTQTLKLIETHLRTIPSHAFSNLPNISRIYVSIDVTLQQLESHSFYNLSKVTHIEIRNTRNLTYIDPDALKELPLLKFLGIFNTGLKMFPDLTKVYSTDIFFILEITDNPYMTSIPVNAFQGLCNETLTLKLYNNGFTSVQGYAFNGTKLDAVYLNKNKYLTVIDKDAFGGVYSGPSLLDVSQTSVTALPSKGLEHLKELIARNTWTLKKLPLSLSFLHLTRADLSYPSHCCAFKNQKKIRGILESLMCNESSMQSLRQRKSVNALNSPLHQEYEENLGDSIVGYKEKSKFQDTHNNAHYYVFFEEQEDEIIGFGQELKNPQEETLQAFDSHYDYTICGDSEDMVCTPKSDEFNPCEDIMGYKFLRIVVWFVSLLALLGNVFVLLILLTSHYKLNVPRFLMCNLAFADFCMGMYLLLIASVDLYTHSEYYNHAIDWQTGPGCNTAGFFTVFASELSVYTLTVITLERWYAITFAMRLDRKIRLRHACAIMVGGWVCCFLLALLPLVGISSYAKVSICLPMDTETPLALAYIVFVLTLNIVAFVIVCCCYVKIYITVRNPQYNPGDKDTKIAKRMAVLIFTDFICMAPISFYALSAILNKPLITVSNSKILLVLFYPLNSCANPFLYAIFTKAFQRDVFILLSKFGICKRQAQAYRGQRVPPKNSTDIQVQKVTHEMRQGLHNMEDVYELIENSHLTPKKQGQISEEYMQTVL

SMILES	Potency [1]	Potency [2]	Potency [3]	Potency [4]	Potency [5]	Potency [6]	Potency [7]	Potency [8]	Potency [9]	Potency [10]	Potency [11]	Potency [12]	Potency [13]	Potency [14]
CC(C)=CCCC(C)O (configuration not stated)	inactive	inactive	inactive	inactive	inactive	inactive	inactive	inactive	inactive	inactive	inactive	inactive	–	–
C=CC(=O)OCCN(CC)CC	inactive	inactive	inactive	inactive	–	inactive	inactive	inactive	–	–	inactive	–	–	–
Cc1oc(-c2ccccc2)nc1CCOc1ccc(C[C@H](Nc2ccccc2C(=O)c2ccccc2)C(=O)O)cc1	inactive	inactive	–	–	–	–	–	–	–	–	inactive	–	–	–
C=CC(=O)OCCC#N	inactive	–	inactive	inactive	inactive	inactive	–	inactive	inactive	–	inactive	inactive	inactive	inactive
Cn1cnc2ncnc(N)c21	inactive	–	inactive	inactive	inactive	inactive	inactive	inactive	–	–	inactive	inactive	inactive	inactive
CCCCCCOc1ccc(O)cc1	inactive	–	27.3 µM (active)	35.6 µM (active)	–	inactive	–	inactive	inactive	–	inactive	54.9 µM (active)	0.611 µM (active)	–
Clc1cccnc1	inactive	inactive	inactive	inactive	inactive	–	–	inactive	–	–	inactive	inactive	–	–
CNCC[C@H](Oc1cccc2ccccc12)c1cccs1	inactive	23.7 µM (active)	–	–	26.6 µM (active)	29.8 µM (active)	inactive	–	33.5 µM (active)	inactive	inactive	–	–	21.1 µM (active)
CCCSS/C(CCO)=C(\C)N(C=O)Cc1cnc(C)nc1N	inactive	29.8 µM (active)	–	inactive	inactive	–	–	inactive	–	–	inactive	inactive	–	–
[O]=[Zr]	inactive	–	inactive	39.8 µM (active)	inactive	–	–	inactive	inactive	inactive	–	–	inactive	inactive
CC(=O)C=O	inactive	inactive	inactive	inactive	–	inactive	inactive	inactive	–	–	–	inactive	–	–
COC(=O)[C@]1(C)CCC[C@@]2(C)[C@H]1CC=C1C=C(C(C)C)CC[C@@H]12	inactive	–	inactive	inactive	inactive	inactive	inactive	inactive	inactive	inactive	inactive	–	inactive	inactive
